PubChem BioAssay (NCI)
About 83,000 compounds went through this panel and 20% of them were active in at least one assay; those are over-represented in the sample as a whole.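 In brief: 96-well plates, 48 h treatment, single concentration, percent growth endpoint.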 A number with no mark means an inactive call. The source made the active and inactive calls. Rule for the calls: active = growth percent below 10; inactive = the rest.

Columns and labels:
Experiment in all cases: NCI-60 one-dose screen, 48 h (100 = growth as untreated, 0 = no growth, -100 = all killed)
Settings in all cases: 10 µM unless noted
[1] = tested on: DU-145 prostate
[2] = tested on: K-562 leukemia
[3] = tested on: MALME-3M melanoma
[4] = tested on: MDA-MB-231 breast
[5] = tested on: SF-268 CNS
[6] = tested on: SF-295 CNS
[7] = tested on: SF-539 CNS
[8] = tested on: M14 melanoma
[9] = tested on: HCT-15 colon
[10] = tested on: HT29 colon
[11] = tested on: SNB-75 CNS
[12] = tested on: SNB-19 CNS
[13] = tested on: U251 CNS
[14] = tested on: PC-3 prostate
[15] = tested on: SK-MEL-5 melanoma
[16] = tested on: UACC-62 melanoma
[17] = tested on: LOX IMVI melanoma
[18] = tested on: SK-MEL-28 melanoma

| SMILES | growth [1] | growth [2] | growth [3] | growth [4] | growth [5] | growth [6] | growth [7] | growth [8] | growth [9] | growth [10] | growth [11] | growth [12] | growth [13] | growth [14] | growth [15] | growth [16] | growth [17] | growth [18] |
| --- | --- | --- | --- | --- | --- | --- | --- | --- | --- | --- | --- | --- | --- | --- | --- | --- | --- | --- |
| COc1ccc(-c2nc(N)ncc2Oc2ccccc2OC)c(O)c1 | 34.9% | 12.2% | 48% | 51.9% | 46.3% | -0.599% (active) | 8.99% (active) | 12.5% | 17.2% | 10.3% | 10.8% | 41.5% | 30.6% | 31% | 25% | 51% | 34% | 63.1% |
| COC(=O)[C@]12CC[C@@H](C)[C@H](C)[C@@H]1C1=CC[C@@H]3[C@@]4(C)C(C=O)=C[C@@](C)(COS(C)(=O)=O)C4=CC[C@@]3(C)[C@]1(C)CC2 | -92.2% (active) | -6.44% (active) | -77.7% (active) | -55.4% (active) | -57.1% (active) | -60.2% (active) | -69.8% (active) | -55.8% (active) | -80.5% (active) | -63.2% (active) | -25.1% (active) | -5.33% (active) | -93.6% (active) | -19.9% (active) | -98.2% (active) | -73.4% (active) | -98.7% (active) | -72.3% (active) |
| COC(=O)[C@]12CC[C@@H](C)[C@H](C)[C@@H]1C1=CC[C@@H]3[C@@]4(C)C(c5cnco5)=C[C@@](C)(CO)C4=CC[C@@]3(C)[C@]1(C)CC2 | 29.4% | 30.8% | 87.6% | 58.8% | 63% | 31.2% | 66.4% | 63.4% | 29.8% | 26.6% | 77.1% | 65.7% | 61.8% | 12.6% | 47.2% | 65.3% | 67.7% | 66.7% |
| C=C1C(=O)O[C@H]2[C@H]1CC/C(Cn1cc(-c3cc(C)c(C)cc3C)nn1)=C\CC[C@@]1(C)O[C@@H]21 | -100% (active) | -10.7% (active) | -79.8% (active) | -73.7% (active) | -54.5% (active) | 59.8% | -82.9% (active) | -57.3% (active) | -82.6% (active) | -67.9% (active) | 29% | 41.8% | 12.8% | -69.7% (active) | 7.44% (active) | -82% (active) | -95% (active) | -76.3% (active) |
| Clc1nc(Cl)c2ncn(C/C=C\Cn3cnc4c(Cl)nc(Cl)nc43)c2n1 | -98.4% (active) | -24.8% (active) | -72.7% (active) | -68.5% (active) | -2.21% (active) | -32.9% (active) | -52.9% (active) | -32.9% (active) | -44.7% (active) | -65.9% (active) | -25.7% (active) | 9.97% (active) | -56.5% (active) | -57.6% (active) | -81.5% (active) | -72.7% (active) | -80.1% (active) | -19% (active) |
| COc1cc2c3c(c1)nc(C)n3CCC2 | 109% | 98.8% | 110% | 107% | 107% | 95.8% | 97.9% | 100% | 98.2% | 97.2% | 83.4% | 101% | 91.9% | 90.1% | 97.4% | 100% | 92.7% | 106% |
| CCOC(=O)C1=C(C)N=C2Sc3cccc(OC)c3N2[C@H]1c1ccccn1 | 105% | 101% | 91.2% | 90.6% | 94.2% | 101% | 103% | 103% | 104% | 97.3% | 93.7% | 96.8% | 96.4% | 88.3% | 101% | 87.1% | 96.7% | 119% |
| COc1ccc(-c2nocc2-c2cc(OC)c(OC)c(OC)c2)cc1 | 15.2% | 12.8% | 60.3% | 25.8% | 39% | -4.64% (active) | 2.52% (active) | 3.03% (active) | 9.74% (active) | 0.361% (active) | 32.8% | 34.9% | 19.1% | 29% | 7.25% (active) | 13% | 43.5% | 49.8% |
| CC1(C)NC(=O)c2[nH]c3c(Cl)c(Cl)ccc3c2C1C#N (stereo unspecified) | 92.9% | 69.2% | 99.7% | 91.2% | 94.8% | 59.3% | 85.4% | 106% | 87.9% | 78.2% | 75.7% | 87.5% | 81.7% | 79.6% | 8.85% (active) | 73.1% | 85.5% | 103% |
| CCN(CCN(C)C)C(=O)CNCc1cc(C(N)=O)ccn1 | 112% | 95.2% | 114% | 97.6% | 108% | 104% | 105% | 103% | 102% | 80% | 98.6% | 104% | 87.5% | 79.5% | 95.4% | 105% | 99.5% | 110% |
| CC(N)C(Cc1ccc(Cl)cc1)c1ccc(Cl)cc1 (stereo unspecified) | 61% | 0.46% (active) | 80.3% | 35.5% | 62.6% | 84.9% | 80.8% | 47.6% | 69.3% | -21.9% (active) | 48.6% | 82.4% | 5.91% (active) | 37.5% | 90.1% | 92.4% | 74.3% | 62.6% |
| N#CC1(C#N)C(c2cccs2)NC(c2cccs2)C1(C#N)C#N (stereo unspecified) | 102% | 95.8% | 99.2% | 104% | 98.1% | 95.6% | 97.6% | 102% | 94.5% | 103% | 75.1% | 106% | 104% | 94.6% | 114% | 101% | 93.9% | 109% |
| O=c1nc2c(-c3nc4ccccc4s3)n[nH]n2c2sc3c(c12)CCCC3 | 104% | 92.3% | 104% | 93.7% | 97.6% | 89.8% | 105% | 98.8% | 64% | 111% | 104% | 101% | 86.5% | 79.6% | 101% | 92.7% | 96.9% | 114% |
| COc1cc2c(cc1OCCCCCCN1CCN(c3ncnc4ccccc34)CC1)N=CC1CCCN1C2=O (stereo unspecified) | 4.65% (active) | -15.9% (active) | -65.9% (active) | -29.1% (active) | -2.27% (active) | -45.5% (active) | -56.3% (active) | -85.5% (active) | -2.53% (active) | 10.9% | -46.9% (active) | 17% | 0.0332% (active) | -23.1% (active) | -87.2% (active) | -95.8% (active) | -51.1% (active) | -4.17% (active) |
| COc1ccc2c(CCCCC(c3ccccc3)c3ccccc3)c3[n+](cc2c1OC)CCc1cc2c(cc1-3)OCO2 | -80% (active) | -7.74% (active) | -80.9% (active) | -75.1% (active) | -60.7% (active) | -84.2% (active) | -64.5% (active) | -76.1% (active) | -47% (active) | -73.7% (active) | -74% (active) | -65.2% (active) | -93.2% (active) | -75% (active) | -99.5% (active) | -63.6% (active) | -100% (active) | -82.1% (active) |
| COc1ccc2c(c1OC)C(=O)O[C@@H]2[C@H]1c2c(c(C#CC#Cc3ccc(F)c(F)c3)c3c(c2OC)OCO3)CCN1C | 103% | 87.1% | 91% | 90.9% | 95.9% | 95.6% | 94.9% | 90.6% | 56.8% | 92.3% | 89.6% | 103% | 88.4% | 50.8% | 66.2% | 69.5% | 90.9% | 96.3% |
| CCCc1cc2cc(-n3nc(C)c4c3CC(C)(C)CC4=O)cc(NC3CCC(O)CC3)c2c(=O)[nH]1 (stereo unspecified) | 38.8% | 10% | 29.9% | -0.14% (active) | 50.2% | -35.6% (active) | 37.8% | 23.6% | 23.6% | 8.7% (active) | 49.4% | 40% | 25.6% | 33% | 15.8% | 14.1% | -18.4% (active) | 36.4% |
